# Laboratory results as given in the supplement of paper PMC7411054.
# Structures can show the parent of a compound that is named as a salt.
# Legend:
# Details in all cases: treatment time: 24 h
# WPMY1-ACTB-RAB5A [1] = assay: lowest phenotypically active concentration; higher = less potent
# Method in brief: (§1)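 After 24 h at 0.3, 1, 3 or 9 µM, with four wells per treatment, fifteen gene-edited A549, HepG2 and WPMY1 reporter lines carrying BFP, GFP and RFP/FusionRed were imaged live. Each well's live-cell features were expressed relative to solvent control wells. Deviation required ≥3 of 4 wells past the 95th percentile of control Euclidean distances, and reproducibility a median replicate Pearson correlation over the 95th percentile of non-replicates. Phenotypic activity rested on both.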
# A549-ACTB-RAB5A = assay: phenotypically active (imaging signature differs from DMSO and reproducible) at any of 0.3-9 uM (binary (1 = active, 0 = inactive)); higher = active
# Method in brief: as §1
# A549-CANX-COX4 = assay: as above
# Method in brief: as §1
# A549-GM130-SQSTM1 = assay: as above
# Method in brief: as §1
# A549-TP53BP1-CLTA = assay: as above
# Method in brief: as §1
# A549-TUBA1B-RELA = assay: as above
# Method in brief: as §1
# HepG2-ACTB-RAB5A = assay: as above
# Method in brief: as §1
# HepG2-CANX-COX4 = assay: as above
# Method in brief: as §1
# HepG2-GM130-SQSTM1 [2] = assay: as above
# Method in brief: as §1
# HepG2-TP53BP1-CLTA = assay: as above
# Method in brief: as §1
# HepG2-TUBA1B-RELA = assay: as above
# Method in brief: as §1
# WPMY1-ACTB-RAB5A [3] = assay: as above
# Method in brief: as §1
# WPMY1-CANX-COX4 = assay: as above
# Method in brief: as §1
# WPMY1-GM130-SQSTM1 [4] = assay: as above
# Method in brief: as §1
# WPMY1-TP53BP1-CLTA = assay: as above
# Method in brief: as §1
# WPMY1-TUBA1B-RELA = assay: as above
# Method in brief: as §1
# WPMY1-GM130-SQSTM1 [5] = assay: lowest phenotypically active concentration; higher = less potent
# Method in brief: as §1
# HepG2-GM130-SQSTM1 [6] = assay: as above
# Method in brief: as §1
Compound,lowest phenotypically active concentration (WPMY1-ACTB-RAB5A [1]) [µM],phenotypically active (A549-ACTB-RAB5A),phenotypically active (A549-CANX-COX4),phenotypically active (A549-GM130-SQSTM1),phenotypically active (A549-TP53BP1-CLTA),phenotypically active (A549-TUBA1B-RELA),phenotypically active (HepG2-ACTB-RAB5A),phenotypically active (HepG2-CANX-COX4),phenotypically active (HepG2-GM130-SQSTM1 [2]),phenotypically active (HepG2-TP53BP1-CLTA),phenotypically active (HepG2-TUBA1B-RELA),phenotypically active (WPMY1-ACTB-RAB5A [3]),phenotypically active (WPMY1-CANX-COX4),phenotypically active (WPMY1-GM130-SQSTM1 [4]),phenotypically active (WPMY1-TP53BP1-CLTA),phenotypically active (WPMY1-TUBA1B-RELA),lowest phenotypically active concentration (WPMY1-GM130-SQSTM1 [5]) [µM],lowest phenotypically active concentration (HepG2-GM130-SQSTM1 [6]) [µM]
CNC(=O)c1ccc(C)c(-n2c(C)cc(OCc3ccc(F)cc3F)c(Br)c2=O)c1,1,0 (inactive),0 (inactive),0 (inactive),0 (inactive),0 (inactive),0 (inactive),0 (inactive),0 (inactive),0 (inactive),0 (inactive),1 (active),0 (inactive),0 (inactive),0 (inactive),0 (inactive),–,–
CCN1C(=O)NC(c2ccccc2)C1=O (stereo unspecified) [ethotoin],3,0 (inactive),0 (inactive),0 (inactive),0 (inactive),0 (inactive),0 (inactive),0 (inactive),0 (inactive),0 (inactive),0 (inactive),1 (active),1 (active),0 (inactive),0 (inactive),0 (inactive),–,–
CCCCCCCN(CC)CCCC(O)c1ccc(NS(C)(=O)=O)cc1 (stereo unspecified) [ibutilide],–,0 (inactive),0 (inactive),0 (inactive),0 (inactive),0 (inactive),0 (inactive),0 (inactive),0 (inactive),0 (inactive),0 (inactive),0 (inactive),0 (inactive),1 (active),0 (inactive),0 (inactive),3,–
CCCN[C@H]1CCc2nc(N)sc2C1 [pramipexole],–,0 (inactive),0 (inactive),0 (inactive),0 (inactive),0 (inactive),0 (inactive),0 (inactive),0 (inactive),0 (inactive),0 (inactive),0 (inactive),0 (inactive),1 (active),0 (inactive),0 (inactive),9,–
COc1ccc(C[C@@H]2c3cc(OC)c(OC)cc3CC[N@+]2(C)CCC(=O)OCCCCCOC(=O)CC[N@@+]2(C)CCc3cc(OC)c(OC)cc3[C@H]2Cc2ccc(OC)c(OC)c2)cc1OC [Cisatracurium besylate],–,0 (inactive),0 (inactive),0 (inactive),0 (inactive),0 (inactive),0 (inactive),0 (inactive),1 (active),0 (inactive),0 (inactive),0 (inactive),0 (inactive),1 (active),0 (inactive),0 (inactive),9,9
COC(=O)[C@H]1[C@H]2C[C@H]3c4[nH]c5ccccc5c4CCN3C[C@H]2CC[C@@H]1O [Rauwolscine hydrochloride],–,0 (inactive),0 (inactive),0 (inactive),0 (inactive),0 (inactive),0 (inactive),0 (inactive),0 (inactive),0 (inactive),0 (inactive),0 (inactive),0 (inactive),1 (active),0 (inactive),0 (inactive),3,–
COc1ccnc(CS(=O)c2nc3cc(OC(F)F)ccc3[nH]2)c1OC (stereo unspecified) [pantoprazole],≤ 0.3,0 (inactive),0 (inactive),0 (inactive),0 (inactive),0 (inactive),0 (inactive),0 (inactive),0 (inactive),0 (inactive),0 (inactive),1 (active),0 (inactive),0 (inactive),0 (inactive),0 (inactive),–,–
COc1ccc(Cn2ccc3ccc(C(=O)NO)cc32)cc1,–,0 (inactive),0 (inactive),0 (inactive),0 (inactive),0 (inactive),0 (inactive),0 (inactive),0 (inactive),0 (inactive),0 (inactive),0 (inactive),0 (inactive),1 (active),0 (inactive),0 (inactive),3,–
Cc1ccc(C(=O)Oc2ccc(C(O)CNC(C)(C)C)cc2OC(=O)c2ccc(C)cc2)cc1 (stereo unspecified) [bitolterol],–,0 (inactive),0 (inactive),0 (inactive),0 (inactive),0 (inactive),0 (inactive),0 (inactive),0 (inactive),0 (inactive),0 (inactive),0 (inactive),1 (active),0 (inactive),0 (inactive),0 (inactive),–,–
COC(=O)C1=C(C)NC(C)=C(C(=O)OCCN(C)Cc2ccccc2)C1c1cccc([N+](=O)[O-])c1 (stereo unspecified) [nicardipine],–,0 (inactive),0 (inactive),0 (inactive),0 (inactive),0 (inactive),0 (inactive),0 (inactive),0 (inactive),0 (inactive),0 (inactive),0 (inactive),0 (inactive),1 (active),0 (inactive),0 (inactive),9,–
CC(C)C[C@H](NC(=O)OCC1c2ccccc2-c2ccccc21)C(=O)O,9,0 (inactive),0 (inactive),0 (inactive),0 (inactive),0 (inactive),0 (inactive),0 (inactive),0 (inactive),0 (inactive),0 (inactive),1 (active),0 (inactive),0 (inactive),0 (inactive),0 (inactive),–,–
O=C(Nc1ccccc1)N1CCC(Cc2cnc3ccccc3c2)CC1,–,0 (inactive),0 (inactive),0 (inactive),0 (inactive),0 (inactive),0 (inactive),0 (inactive),0 (inactive),1 (active),1 (active),0 (inactive),0 (inactive),0 (inactive),0 (inactive),0 (inactive),–,–
